Shown is part of a subset that was picked to be rich in hits.
Pf Dd2 inh: inhibitors of Plasmodium falciparum Dd2 growth; 4.3% of 120,000 active; Potency, µM (doses to about 28.9 µM), inactives show at the top dose activity, negative = inhibition, hits mostly inhibitors; P. falciparum Dd2 growth, SYBR Green, 72 h; active = well fitted inhibition curve with a large enough effect;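 also: plate controls were DMSO vehicle for no effect and reference drug for full effect; nearly all actives have a fitted effect of over 65% in size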
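Readout: SYBR Green fluorescence, 485 nm excitation, 535 nm emission, after ~16 h lysis at 37C. Before that, Dd2-infected red cells (2.5% hematocrit) grew 72 h with compound, 29 uM top final concentration.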
The depositor's hits bear a star; i = inactive; [ ] = remark or other dose. Potency is read from the fitted curve at half-maximal effect.

SMILES	Pf Dd2 inh
Cc1ccccc1NC(=O)CSc1nc2ccc(NC(=O)c3ccco3)cc2s1	11.2µM*
Cc1noc(C)c1CN1CCCC(COc2ccccc2C(=O)N2CCC(C)CC2)C1 (centres undefined)	-3.4%
Cc1cc(N2CCC3(CC2)NC(=O)CC3C(=O)O)nc(N)n1 (centres undefined)	5.1%
O[C@@H]1CO[C@H]2[C@@H]1OC[C@@H]2n1nnnc1SCc1ccco1	-8.0%[44.1 µM]
COc1ccc(C(=O)NC[C@H]2C[C@@H]3CCN2C[C@@H]3c2cc(-c3ccccc3Br)nc(C)n2)cc1	7.08µM*
Cc1[nH]c2ccccc2c1SCCNC(=O)c1ccccc1F	-7.5%
Cc1ccccc1CC(=O)Nc1ccc2ncnc(N3CCCCC3)c2c1	i
Cc1cn2nc(C(=O)N3CCC(NC(=O)c4ccccc4C)CC3)cc2c(=O)[nH]1	-9.2%
Cn1ccc(C(=O)N2CC(COc3ccccc3)C3(C2)CN(c2ccccc2)C3)n1 (centres undefined)	-1.1%[44.1 µM]
CCN(CC)S(=O)(=O)c1ccc(C(=O)NCCSc2c(-c3ccc(OC)cc3)[nH]c3ccccc23)cc1	7.94µM*
CCc1ccccc1Nc1nn2c(=O)c3ccc(C(=O)NC(C)C)cc3nc2s1	-19.9%
CCO[C@H]1CN(Cc2cnc(-c3ccccc3C)s2)C[C@@H]1O	-17.0%
CNC(=O)[C@@H]1C[C@@H](O)CN1C1CCN(C(=O)c2nn(C)c3ccccc23)CC1	-8.6%
Cc1cc(C(=O)NCC(F)(F)F)c2c(C3CCCN3)noc2n1 (centres undefined)	13.6%
COc1ccc(OC)c(S(=O)(=O)N2CCCC(c3nc(C(C)C)no3)CCNC(=O)CC2)c1 (centres undefined)	-16.4%
CCC1(N2CCN(C(=O)Cc3ccccc3OC)CC2)CCN(C(=O)NC)C1 (centres undefined)	i
CC(C)C[C@@H]1N[C@H](C(=O)NCc2ccccc2)Cc2c[nH]c3cccc1c23	i
Cc1ccccc1C(=O)Nc1nc2c(s1)CC(C(C)(C)C)CC2 (centres undefined)	5.62µM*
COc1cc(NC(=O)Cn2c(N3CCOCC3)nc(C)cc2=O)cc(OC)c1OC	i
COc1ccccc1CC(=O)NC1CCN(c2cc(C(F)(F)F)ncn2)CC1	34.4%
CCOc1cc(C(=O)NC2CCN(c3cc(-c4cccs4)[nH]n3)C2)cc(OCC)c1OCC (centres undefined)	i
O=C(Nc1ccccc1)N1CCCC1c1nnc2n1CCNC2 (centres undefined)	6.1%
Cc1nc(-c2ccc(C(F)(F)F)cc2)cc([C@H]2CN3CC[C@H]2C[C@@H]3CNS(C)(=O)=O)n1	i
CN1C(=O)[C@@H]2C[C@@H](CN2C2COC2)Oc2ccccc21	6.3%[44.1 µM]
COc1ccc(OC)c(CN2CCNc3cc(Nc4ccccc4)ncc3C2)c1	3.55µM*
SMILES	Pf Dd2 inh
Cc1ccccc1Cn1c(CN2CCCC(C)C2)nc2c1c(=O)n(C)c(=O)n2C (centres undefined)	9.2%
COc1ccc(C(=O)N[C@@H]2CN(c3ncccn3)C[C@H]2CN(C)C)cc1OC	22.4%
CC(C)N1C(=O)C2(CCCC2)C1C(=O)NCc1cccc(C(F)(F)F)c1 (centres undefined)	-7.1%
CN(C)c1ccc2ncc(Nc3cccc(C(F)(F)F)c3)n2n1	i
CCCNC(=O)N1CCC[C@H](n2c(=O)n(CCOC)c3cccnc32)C1	-10.8%
O=C(NC1CCCCC1)c1ccc(Cn2c(SCc3ccc(F)cc3)nc3cccnc32)cc1	-2.1%
Cn1c(CN2CCCCC2)nc2cc(NC(=O)c3ccc(Cl)cc3)ccc21	-13.8%
c1ccc(CC2=NOC3(CCN(C4CCCCC4)CC3)C2)cc1	10µM*
CCc1ccccc1Nc1nn2c(=O)c3ccc(C(=O)NCc4cccs4)cc3nc2s1	14.1µM*
Cc1nc(-c2cccs2)cc([C@H]2CN3CC[C@H]2C[C@@H]3COC(=O)NC2CCCCC2)n1	i
CC(C)C1=NOC2(CCN(Cc3c[nH]c4ccccc34)CC2)C1	-5.7%
Cc1cccc(N2Cc3c(ncnc3N3CCN(Cc4ccccc4)CC3)N(C)CC2=O)c1	i
COc1ccc(CCN(C)C(=O)CC(c2cccc(F)c2)c2cn(C)c3ccccc23)cc1OC (centres undefined)	2µM*
O=C(Nc1cccc(C(F)(F)F)c1)c1ccc2snnc2c1	51.0%
CCC(C)NC(=O)CCSc1nc(-c2ccc(OC)cc2)cc(C(F)(F)F)n1 (centres undefined)	11.2µM*
COc1cc2c(cc1OCc1ccccc1)N(C(=O)c1ccc3[nH]ccc3c1)CC21CCN(C)CC1	-16.6%
CCOC(=O)c1ccccc1NC(=O)Cn1cccc1-c1nc(-c2ccc(F)cc2)no1	87.1%
Cc1nc(-c2cccs2)cc([C@H]2CN3CC[C@H]2C[C@@H]3CNC(=O)c2ccco2)n1	i
CC(C)NC(=O)NCC1(COc2ccccc2)C[C@@H](O)[C@@H](O)C1 (some centres undefined)	9.7%[44.1 µM]
COCCc1noc(-c2ccccc2OC2CN(C(=O)c3cnccn3)C2)n1	49.5%
CC1(C)[C@H](Cc2cc(-c3ccc(F)cc3)on2)C[C@@H]1NC1CCC1	11.2µM*
Nc1nccc(N2CC[C@H]3N(CCOCCO)CCC[C@]3(C(=O)O)C2)n1	-11.1%
CCN(Cc1cnn(CC)c1)C(=O)c1ccc2c(c1)C(O)CCCCCN2C (centres undefined)	i
Cc1ccc(Oc2c(C(F)(F)F)oc3cc(OCC(=O)NC4CCCCC4)ccc3c2=O)cc1	-29.7%
O=C1Nc2ccc(-c3cccc(C(F)(F)F)c3)cc2C(=O)N2CCN(C(=O)COc3ccccc3)C[C@H]12	i
SMILES	Pf Dd2 inh
Cn1cc(-c2cnc3[nH]cc(CC(=O)NC4CCC4)c3c2)cn1	i
COc1ccc(NC(=O)c2ccc3c(=O)n4nc(Nc5ccccc5C)sc4nc3c2)cc1Cl	-4.3%
CCC1CCCCN1C(=O)CSc1nc2c([nH]c3ccccc32)c(=O)n1-c1ccc(OC)cc1 (centres undefined)	12.6µM*
CCN(CC)C(=O)CSc1nc(-c2ccccc2F)nc2c1Cc1c(CO)cnc(C)c1O2	11.2µM*
CC[C@H]1CN(S(=O)(=O)c2c(C)noc2C)CC[C@H]1CC(=O)N(C)CC#N	-23.5%[44.1 µM]
O=C(NCC1CCOCC1)c1ccoc1	13.0%
Cc1nncn1C1CCN(S(=O)(=O)c2ccccc2F)CC1	0.3%
CCC1=Nc2cc(C(=O)NC3CCCC3)ccc2Sc2ccc(Cl)cc21	4.47µM*
COc1ccc(-c2cc(N3CCCC(NC(=O)Cc4cccs4)C3)n[nH]2)cc1 (centres undefined)	-11.0%
COc1ccccc1C(=O)N1[C@H]2CC[C@@H]1c1cnc(-c3ccccc3)nc1C2	i
CC[C@H]1CN2CC[C@H]1C[C@@H]2CNS(=O)(=O)c1cccs1	-5.4%[44.1 µM]
CN(C)CCNC(=O)C[C@@H]1CCNC[C@@H]1Cc1cc(-c2ccc(C(C)(C)C)cc2)on1	i
CCC(Cn1nnc2ccccc2c1=O)NC(=O)Nc1ccc(C)cc1 (centres undefined)	17.5%
CCCOCCNC(=O)c1c(C)noc1-c1ccc2c(c1)OCO2	13.6%
CC1CCC2(CC1)NC(=O)N(CC(=O)Nc1ccc(F)cc1F)C2=O (centres undefined)	21.7%
CN(C)CCC(=O)N1Cc2ccccc2CC2(CCCCN2C)C1 (centres undefined)	-34.0%
COC[C@@H]1CN(C(=O)c2ccc(F)cc2Cl)C[C@H]1C(N)=O	14.3%
C=Cc1ccc(CSc2nc(-c3ccccc3Cl)nc3c2Cc2c(CO)cnc(C)c2O3)cc1	6.31µM*

Screening results: PubChem BioAssay, National Center for Advancing Translational Sciences (NCATS)
